Measured values from PubChem BioAssay (NCI).
The panel holds about 83,000 compounds, 20% with a hit somewhere; the sample as a whole holds those more often.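 Step 1: grow cells in 96-well plates. Step 2: add test compound at a single concentration. Step 3: incubate 48 h. Step 4: record percent growth.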 Values without a mark were called inactive. Calls of active or inactive are those of the source. Rule for the calls: active = growth percent below 10; inactive = the rest.

Each molecule was assayed on HL-60(TB) leukemia (assay: NCI-60 one-dose screen, 48 h (100 = growth as untreated, 0 = no growth, -100 = all killed)). Details: 10 µM unless noted.

Row | Compound | growth
1 | O=S(=O)(Oc1ccc(-c2cn3ccsc3n2)cc1)c1cccc(C(F)(F)F)c1 | 101%
2 | N#C/C(=N\Nc1ccc(F)cc1)C(=O)Nc1cc(-c2ccccc2)nn1-c1ccccc1 | 3.54% (active)
3 | COc1ccc(CNS(=O)(=O)/N=C2\NC(=O)NC2=C(Cl)Cl)cc1 | -11.1% (active)
4 | C#Cc1nc(C(C)=O)cs1 | 100%
5 | CC1CC(=O)C2=C(C1)Nc1ccc(Br)cc1CC2c1c[nH]c2ccc(Br)cc12 (stereo not given) | 21.2%
6 | O=C(Nc1nc2ccc(O)cc2s1)c1cccc(C(F)(F)F)c1 | 18.3%
7 | COc1ccc(CC(C)=C(c2ccc(OCCN3CCCC3)cc2)c2ccc(OCCN3CCCC3)cc2)cc1 | -64.2% (active)
8 | CCC1=Cc2cc(OC)ccc2OC12C=Cc1cc(OC)ccc1O2 (stereo not given) | -1.93% (active)
9 | Cc1ccc(NC(=O)Nc2nc3ccc([N+](=O)[O-])cc3s2)cc1 | -17.2% (active)
10 | NC(N)=Nc1ccc(Oc2cccc(NC(N)=Nc3ccc(I)cc3F)c2)cn1 | 39.3%
11 | CN1CCN(Cc2ccc(NC(=O)c3cncc(C#Cc4cnc5ccc(N6CCOCC6)nn45)c3)cc2C(F)(F)F)CC1 | -40.8% (active)
12 | CC(=C(c1ccc(OCCN2CCCC2)cc1)c1ccc(OCCN2CCCC2)cc1)c1ccc(Cl)cc1 | -53.7% (active)
13 | CCOC(=O)Nc1cccc(-n2cnc3cc(-c4ccc(O)cc4)ccc32)c1 | 2.92% (active)
14 | COc1cc(/C=C2/C(=O)Nc3ccc(Cl)cc32)ccc1OCc1ccc(Cl)cc1 | 102%
15 | N#Cc1ccc(/C=N/NC(=O)c2[nH]c3ccc(Br)cc3c2-c2ccccc2)s1 | -40% (active)
